Screening data: PubChem, ICCB-Longwood Screening Facility, Harvard Medical School
Rows were chosen to be rich in hits. Some 1.4% of all compounds tested hit in one or more screens of this group.
Polio RdRp inh = poliovirus RdRp elongation inhibitors, primary screen, biochemical, fluorescence polarization, total intensity; Genome polyprotein (Poliovirus type 1 (strain Mahoney)), P03300; poliovirus polymerase elongation; stronger effect = lower value; % elongation, % (compound at 16.7 µg/mL); hit rate 0.66% among 150,000; in the data active = % elongation below about 90%
Mtb MbtI inh = MbtI salicylate synthase inhibitors, primary screen, biochemical, fluorescence intensity. purified MbtI enzyme, fluorescence intensity read-out. hit rate 0.89% among 100,000. inhibition, % (test concentration not listed). AID 493033, 2011; in the data active = inhibition mostly above about 56%, no sharp cut-off; inactive = mostly below about 77%
MenB inh = M. tuberculosis MenB inhibitors, primary screen, biochemical, absorbance. 1,4-dihydroxy-2-naphthoyl-CoA synthase (Mycobacterium tuberculosis (strain ATCC 25618 / …. MenB enzyme assay, absorbance read-out. inhibition, % (concentration not given with the values). hit rate 0.43% among 100,000; in the data active = inhibition above about 21%, passing the limit was not always enough
Target sequence (P9WNP5 whole entry, looked up): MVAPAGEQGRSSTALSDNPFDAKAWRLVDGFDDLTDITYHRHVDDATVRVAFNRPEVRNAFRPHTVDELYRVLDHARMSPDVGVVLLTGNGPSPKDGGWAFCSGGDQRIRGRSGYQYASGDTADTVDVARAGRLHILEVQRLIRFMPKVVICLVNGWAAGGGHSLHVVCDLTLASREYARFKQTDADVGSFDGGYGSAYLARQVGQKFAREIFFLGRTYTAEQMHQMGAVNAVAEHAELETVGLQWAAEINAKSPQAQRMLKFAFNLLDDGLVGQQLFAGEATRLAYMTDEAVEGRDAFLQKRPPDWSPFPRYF
* hit, by the source's call; i = inactive; · = no result given; + = active, no number.

SMILES | Polio RdRp inh | Mtb MbtI inh | MenB inh
CC(=O)Nc1ccc(SCC(=O)c2cc(C)n(-c3nccs3)c2C)cc1 | 100 | 20 | 3
C1=CSC(=C2SC=CS2)S1 | 59* | 45 | +
Cn1cc(CCC(=O)O)c2ccccc21 | 99 | 91 | -7
CCO/C=C1/C(=O)N(C)C(=O)c2ccccc21 | 17 | 23 | 10
CCOC(=O)/C(C#N)=C\N1CCOCC1 | 102 | 11 | -1
Cc1ccc(N2C(=O)c3ccccc3C2=O)cc1 | 98 | -3 | 13
CCn1c(SC)nnc1C1CCCN(C(=O)Cc2cccnc2)C1 (stereo not given) | 107 | -6 | -32
COc1cccc(-n2nnc3c(sc4nc(C)cc(C)c43)c2=O)c1 | 105 | · | ·
CC1CN(C(=O)CCC(=O)N(C)Cc2ccccc2)c2ccccc2O1 (stereo not given) | 102 | -13 | -3
CCOC(=O)c1cc(-c2ccccc2)n(CCC(=O)N2CCCCCC2)c1C | 102 | -11 | -21
CC1Sc2nnc(C(C)(C)C)n2N=C1c1ccc(Cl)cc1 (stereo not given) | 76* | 92 | -1
CNc1nc(-c2ccc3c(c2)CCN3S(=O)(=O)c2ccccc2)cs1 | 101 | 13 | 14
CCN(CCCNC(=O)c1cc2c(=O)[nH]c3ccc(C)cc3c2s1)Cc1ccccc1 | 87* | · | ·
O=C(O)c1cccc(-n2cccc2)c1 | 102 | 5 | -15
COc1cccc(N2C(=O)CN=C2Nc2nc(C)cc(C)n2)c1 | 107 | · | -8
Cc1ccc(S(=O)(=O)N2CCN(Cn3nc(Nc4ccccc4F)sc3=S)CC2)cc1 | 102 | 94* | 4
CCSC1=NC2(CCN(C(=O)Nc3ccccc3)CC2)N=C1c1ccccc1 | 102 | -4 | 2
CCc1ccc(C(=O)Nc2nncs2)cc1 | 100 | 9 | 13
Cc1ccc(C2=CC(=O)C=CC2=O)cc1 | 104 | 92 | 16
CCCCNC(=O)c1cc2c(-c3cccc(OC)c3)nn(C)c2s1 | 101 | 117 | -37
COc1ccc(CC(=O)Nc2sc3c(c2C(=O)Nc2cccc(Cl)c2)CCCCC3)cc1 | 107 | · | ·
NNC(=O)c1nn(-c2ccccc2)c(=O)c2c(N)scc12 | 91 | 41 | 1
C=CCn1c(CNC(=O)c2ccccc2)n[nH]c1=S | 104 | 13 | -36
COc1cccc(/C=N/N2C(=O)CSC2=S)c1O | 85* | 4 | -37
COC(=O)C1=C(N)OC(CC#N)=C(C(=O)OC)C1c1ccc(OC)c(OC)c1 (stereo not given) | 104 | · | -77
SMILES | Polio RdRp inh | Mtb MbtI inh | MenB inh
CC1CCCCN1C(=O)c1ccccc1NS(=O)(=O)c1ccc(F)cc1 (stereo not given) | 101 | -3 | 41*
Cc1cnc2c(c1SCC(=O)N1CCC(C)CC1)c(=O)n(C)c(=O)n2C | 101 | -12 | -8
CCOC(=O)c1cnc2ccc(OCC)cc2c1NCCN(C)C | 101 | 35 | -9
CC1(C)N=C(c2ccccc2)C(=S)N1C(=O)c1ccccc1 | 98 | 57* | -19
CCc1ccccc1NC(=O)c1c[nH]c2ccccc2c1=O | 102 | · | -205
CCOc1ccc(NC(=O)c2c(NC(=O)c3ccncc3)sc3c2CCC(C(C)(C)C)C3)cc1 (stereo not given) | 83* | · | ·
CCOC(=O)/C(C#N)=C\C1=C(N2CCCC2)CC(C)(C)OC1 | 101 | 62* | i
Cc1nnc(SC/C=C/c2ccccc2)[nH]c1=O | 109 | 40 | -8
S=c1[nH]nc(-c2ccccc2Cl)o1 | · | 16 | ·
Cc1ccc(/C=C2\CCCc3ccccc3C2=O)o1 | 103 | 21 | -10
CCOc1ccc(N2C(=O)/C(=C/c3cccs3)C(=O)N(c3ccccc3)C2=S)cc1 | 106 | 73* | -22
CC1(C)Cc2c(ccc3ccccc23)CN1 | 101 | 7 | 1
O=C(c1c(F)cccc1F)N1CCCC1 | 102 | -4 | 19
O=C(O)NC(=O)c1ccccc1 | 107 | 16 | -6
CCC(C(=O)N1CCN(CC)CC1)c1ccccc1 (stereo not given) | 101 | -18 | 2
c1ccc(OCc2nnc3n2N=C(c2ccccc2)CS3)cc1 | 93 | 84* | -41
CCOC(=O)c1cc(C(=O)OCC)n(C)n1 | 104 | · | -5
CCc1cc(=O)oc2c3c(ccc12)OCN(Cc1ccccc1)C3 | 100 | 116 | 2
Cc1ccsc1C(N)=S | 103 | 6 | -20
CCOC(=O)CN=C(c1ccccc1)c1ccccc1 | 101 | · | -2
Cc1cc(C)nc(SCC(=O)N/N=C2\CCc3ccccc32)n1 | 99 | 29 | -36
O=C1CSC(N2CCOCC2)=N1 | 103 | -10 | 5
O=C(NC1CCN(Cc2ccccc2)CC1)c1ccc(Cn2c(=O)c3ccccc3n(Cc3ccccc3)c2=O)cc1 | 73* | · | ·
CCOc1ccc2c(c1)nc1n2C(=O)C(c2ccccc2)CS1 (stereo not given) | 100 | -12 | -20
Cc1occc1C(=O)N(Cc1ccccc1)Cc1ccccc1 | · | -5 | ·
SMILES | Polio RdRp inh | Mtb MbtI inh | MenB inh
Cc1ccc(S(=O)(=O)c2ccc(C)cc2)cc1 | 104 | -12 | -10
Clc1ccc(NCCN2CCCCCC2)nn1 | 99 | -2 | 24
O=C1c2ccccc2C(=O)c2c1oc1c3c(ccc21)OCN(CCCn1ccnc1)C3 | 84* | 8 | -2
CCOc1cccc(/C=N/n2c(C)n[nH]c2=S)c1 | 99 | 50 | -10
CCOC(=O)c1c(-c2ccccc2)csc1NC(=O)c1cc(-c2ccc(Br)cc2)on1 | 78* | · | ·
CCOC(=O)c1c(-c2ccc(C)cc2)csc1NC(=O)c1cc(=O)c2cc(C)ccc2o1 | 61* | · | ·
Cc1nn(-c2ccccc2)c(C)c1C(=O)N1CCCc2ccccc21 | 106 | -4 | -34
CCS(=O)c1ccccc1C(=O)NCc1ccc(F)cc1 (stereo not given) | 99 | 86* | 4
O=C(N/N=C/C=C/c1cn(Cc2ccccc2)nn1)C1CC1 | 106 | 5 | 5
CC(C)N(CC(=O)c1cccs1)Cc1ccccc1 | 98 | 100* | -8
COc1cc2nc(NC(=O)c3ccc(S(=O)(=O)N4CCOCC4)cc3)sc2cc1OC | 99 | · | ·
Cc1ccc(/C=C2/C=CC(=O)O2)o1 | 81* | · | -313
Cc1cc(C)c(C#N)c(=S)[nH]1 | 101 | 90* | -19
O=C1Nc2ccccc2/C1=N\N=C1/SCC(=O)N1c1ccc(O)cc1 | 97 | -13 | -73
COCCCn1c(=O)c2ccccc2n(Cc2ccccc2)c1=O | 101 | 33 | -31
O=c1[nH]c(=S)[nH]nc1-c1ccc(O)cc1 | 102 | 17 | -13
Cc1occc1C(=O)NCc1ccccc1 | 100 | 1 | 56*
O=C1C=C(C(F)(F)F)c2ccc(NC3CCCCC3)c3cccc1c23 | 78 | -2 | 0
CC(=O)Nc1cccc(NC(=O)Nc2ccccc2)c1 | 100 | -6 | -3
COc1ccc(CNCCN2CCOCC2)cc1 | 102 | 4 | 28*
O=C(CSc1nc2c(c(=O)n1Cc1ccccc1)SCC2)N1CCCC1 | 104 | -4 | -17
c1ccn2c(c1)nc1c2nc2ccccn21 | 101 | 77 | -18
CCn1c(COc2cccc(C)c2)nnc1SCC(=O)NC(C)(C)C | 103 | 12 | 41*
